Integrin act MD: activators of alpha7 integrin expression for muscular dystrophy. hit rate 0.064% among 350,000. alpha7betagal myoblasts, beta-gal FDG fluorescence, 48 h. Potency, µM (highest dose often 38.3 µM), without a hit: at the highest dose activation, usual class: activators;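 note: potency is the fitted concentration of half-maximal effect; 100% = response of the positive control SU9516; nearly all actives have a fitted effect of over 60% in size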
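alpha7betagal+/- myoblasts (passage 13, 250/well) treated 48 h at 37C with compounds at 1:260 dilution of DMSO stock. Lysed, then beta-galactosidase activity read as FDG fluorescence (ex 480/em 540) after 30 min, with pre-read for autofluorescence.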
Giardia killer: Giardia lamblia killing; Giardia lamblia trophozoite viability; activity change, % at 7.66 µM, hits read low; hit rate 0.15% among 340,000; in the data active = activity change below about -80%; inconclusive = between about -30% and that limit;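 note: parasites exposed to compound for two days anaerobically before the ATP read; % is set by controls: 0 for no effect and ±100 for the full control effect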
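Trophozoites 100 cells/well + cpd; 48 hrs, 37 deg C, anaerobic. ATPLite 1-Step added, 15-30 min RT, luminescence read (ATP-based viability).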
RORgamma inh: inhibitors of mouse ROR gamma transcriptional activity; P51450; Drosophila S2 Gal4-RORgamma UAS-luciferase reporter, 20 h; Potency, µM (doses to about 53.6 µM), for inactives: top-dose activity change, negative = inhibition, most hits filed as inhibitors; hit rate 5.4% among 310,000; AID 2551; note: potency is the fitted concentration of half-maximal effect; % is set by controls: 0 for no effect and ±100 for the full control effect; nearly all actives have a fitted effect of over 60% in size
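Using a luciferase readout, inhibitors were identified by reduced reporter activity in Drosophila cells coexpressing a copper-inducible Gal4–ROR gamma fusion and UAS-driven Photinus luciferase, incubated 20 hr after 700 uM copper sulfate.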
ERG Ets-DNA blk: blocks human ERG Ets domain binding to DNA; P11308; fluorescence polarization, His-ERG Ets domain / labelled DNA; Potency, µM (top dose mostly 76.9 µM), for inactives: at the top dose FP activity, negative = inhibition, actives largely listed as inhibitors; hit rate 0.028% among 370,000; AID 624246; active = well fitted inhibition curve with a large enough effect in the polarisation, with a control signal flat; inconclusive = small, poorly fitted or top-dose-only effect, or effect the other way, or a change in a side signal; inactive = no such curve, though single readings can be large or run the other way; the % refers to the polarisation;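 note: polarization taken with two DNA probes labelled with fluorescein and Texas red; potency is the fitted concentration of half-maximal effect; % of control where 0% means no effect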
Target sequence (P11308 whole entry, looked up, the tested form may be a part): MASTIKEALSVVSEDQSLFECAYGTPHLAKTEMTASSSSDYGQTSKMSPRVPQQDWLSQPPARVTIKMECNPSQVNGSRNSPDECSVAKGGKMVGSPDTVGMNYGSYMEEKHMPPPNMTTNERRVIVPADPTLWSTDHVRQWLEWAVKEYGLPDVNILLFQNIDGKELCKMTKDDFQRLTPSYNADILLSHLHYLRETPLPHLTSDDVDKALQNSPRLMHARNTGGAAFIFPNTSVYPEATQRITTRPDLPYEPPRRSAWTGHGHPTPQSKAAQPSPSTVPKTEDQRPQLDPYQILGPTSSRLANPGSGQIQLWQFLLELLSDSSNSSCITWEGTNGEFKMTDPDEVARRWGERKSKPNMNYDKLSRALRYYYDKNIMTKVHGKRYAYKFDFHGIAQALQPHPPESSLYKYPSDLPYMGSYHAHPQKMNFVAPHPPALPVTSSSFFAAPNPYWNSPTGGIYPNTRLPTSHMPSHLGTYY
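His-tagged ERG Ets domain (1 uM in the protein solution; 300mM KCl, 50mM Tris-HCl, 1mM EDTA, 1mM DTT, pH 7.5) received compound, then a probe mix of 5 nM fluorescein-DNA and 100nM Texas-615-DNA. Fluorescence polarization was read for both dyes.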
VP16 counter: counter-screen for ROR gamma inhibitors: Gal4-VP16 reporter | Drosophila S2 Gal4-VP16 UAS-luciferase, luminescence, 20 h | Potency, µM (top dose mostly 53.6 µM), for the others: top-dose activity, negative = inhibition, actives largely listed as inhibitors | hit rate 3.5% among 310,000;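 note: Gal4-VP16 expression switched on by copper sulfate through the metallothionein promoter; potency is the fitted concentration of half-maximal effect; % is set by controls: 0 for no effect and ±100 for the full control effect; nearly all actives have a fitted effect of over 50% in size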
An asterisk follows results filed as active; u = inconclusive; x = no result given; [ ] = dose if it differs, or a comment. The sample as a whole holds a higher share of hits than the screen did. Unless noted, calls come from the whole dose curve; as a rule, active = well fitted curve in the direction sought with a large enough effect; inconclusive = small, poorly fitted or top-dose-only effect, or another doubt; inactive = no such curve, though single readings can be large; an effect the other way counts as inactive or inconclusive.

SMILES	Integrin act MD	Giardia killer	RORgamma inh	ERG Ets-DNA blk	VP16 counter
CCCC/C=C/C(NC(=O)C(C)(C)C)c1ccccc1 (centres undefined)	x	x	0%	x	0%
O=C(CSc1nnc2ccccn12)c1ccc2c(c1)OCCO2	-12%	-7	13µM*	3%	u
COc1ccc(NC(=O)C2CC(=O)N/C(=N/NC(=O)c3ccc(Cl)cc3)S2)cc1 (centres undefined)	-9%	-10	1.3µM*	-1%	-27%
CCCCNC(=S)Nc1ccc(F)cc1	-22%	20	13µM*	3%	u
CC(C)NC(=S)N/N=C/c1ccc(C(C)(C)C)cc1	-30%	-1	0.5µM*	-1%	2.2µM*
Cc1ccccc1NC(=S)N(Cc1cccs1)C1CCCC1	8%	-1	u	3%	u
CC1=NN(C(=O)COc2ccccc2)C(O)(c2ccccc2)C1 (centres undefined)	-6%	-1	6.3µM*	-5%	10µM*
CN(CC(=O)NCc1ccccn1)S(=O)(=O)c1ccc2ccccc2c1	-4%	0	29%	-9%	-12%
COC(=O)N[C@@H](CCc1ccccc1)/C(C(=O)OC)=C(\C)NCc1ccccc1	x	x	6%	x	-10%
O=C(Cc1cccs1)N1CCN(c2nc(-c3ccc(Cl)cc3)cs2)CC1	-33%	9	13µM*	0%	u
O=C(Cc1ccccc1)NNC(=S)Nc1ccccc1	12%	29	u	-9%	-17%
Cc1cc(C)c2nc3sc(C(=O)N4CCOCC4)c(N)c3cc2c1	-49%	-13	10µM*	13%	u
CC1(C)CC(=O)C(C=NCc2ccccn2)=C(O)C1	8%	-4	7.1µM*	x	16µM*
COc1ccccc1C(=O)NC(=S)NNC(=O)c1sc2ccccc2c1Cl	-1%	u	3%	-1%	-10%
O=C(CCCCn1c(=S)[nH]c2ccsc2c1=O)NCc1ccc2c(c1)OCO2	33%	-6	14µM*	-11%	-21%
Cc1[nH]c2ccccc2c(=O)c1C(=O)/C=C/c1ccccc1	-45%	-20	5.6µM*	-12%	5.6µM*
O=C(/C=C/c1ccc(S(=O)(=O)N2CCOCC2)cc1)NC(=S)Nc1ccc(Cl)cc1Cl	18%	2	11µM*	5%	12%
COc1cccc(Oc2cn[nH]c2-c2ccc(OC)cc2O)c1	-1%	10	7.1µM*	0%	13µM*
O=C(C[C@H]1C/C=C\C[C@@H](Cc2ccc(F)cc2)C(=O)O[C@H](c2ccccc2)CNC1=O)NCCO	6%	-7	x	-5%	x
OC[C@@H]1[C@@H](c2ccc(F)cc2)C(c2ccc(F)cc2)=NN1c1ccccc1	x	x	42%	x	-20%
COC(=O)C/C=C\[C@@H](C)[C@@H](/C=N\O[C@@H](C)CN1CCCCc2nc(C)c(C)cc21)OC	x	x	4%[10 µM]	x	9%[10 µM]
O=C(COC(=O)c1cccc(C(=O)OCC(=O)NCc2ccc(F)cc2)n1)NCc1ccc(F)cc1	-1%	21	-8%	-8%	-1%
CCCC1NC(=O)c2cccnc2-n2c1nc1cc(C)cc(C)c1c2=O (centres undefined)	8%	x	x	x	x
COc1cc(/C=N/NC(=S)NC2CC3CCC2C3)ccc1O (centres undefined)	0%	-4	2µM*	0%	5µM*
CCc1ccc(NC(=S)NCc2cccnc2)cc1	26%	-9	-9%	4%	17%
SMILES	Integrin act MD	Giardia killer	RORgamma inh	ERG Ets-DNA blk	VP16 counter
CCNc1nc(C#N)nc(N2CCOCC2)n1	x	7	x	x	x
CN(C(=O)c1ccccc1C(=O)OCC(=O)c1ccc(F)c(F)c1)C1CCCCC1	3%	7	x	0%	x
O=C(N/N=C/c1cc(Br)cc(Br)c1O)c1ccncc1	-14%	8	4µM*	2%	-26%
Cc1ccc(Cl)cc1	x	x	3%	x	3%
COC(=O)NCc1ccc2c(c1)OCO2	8%	0	-5%	-3%	-2%
CCn1c(=O)c2cc(C(=O)Nc3cc(C)c(Cl)cc3OC)sc2c2ccccc21	x	x	x	-9%	x
COc1ccc(-c2cn(-c3ccc(Br)cc3)c3[n+]2CCS3)cc1	-38%	-10	6%	-9%	u
CCCCCCCn1c(=O)c(C(=O)OC)c(N)c2ccccc21	-38%	3	1.8µM*	9%	1.3µM*
COc1ccccc1-n1cc(-c2ccc([N+](=O)[O-])cc2)[nH]c1=S	10%	19	1.6µM*	-2%	-22%
O=S(=O)(NCc1ccncc1)c1ccccc1	1%	-14	18%	1%	16µM*
Cc1cc(Sc2nc(NC(C)C)nc(NC(C)C)n2)nc(Cl)n1	-8%	-7	-7%	5%	-18%
CC(C)(C)c1nnc(NC(=S)Nc2ccccc2)s1	21%	-17	0.28µM*	12%	0.89µM*
Cc1c(C(=O)O)cccc1-n1c(C)cc(/C=N/Nc2ccc([N+](=O)[O-])cn2)c1C	2.8µM*	-14	12%	11%	4%
Cc1cccc(NC(=S)NCCN2CCOCC2)c1	-4%	-9	u	-3%	u
CCOC(=O)/C(=N/Nc1ccc(OC)cc1)Sc1nnc(CCc2ccccc2)n1-c1ccccc1	-11%	4	7.1µM*	-2%	u
Cc1ccc(Nc2nc(N/N=C\c3ccc4c(c3)OCO4)nc(N3CCOCC3)n2)cc1	-45%	6	8.9µM*	4%	-18%
COc1ccccc1NC(=S)N/N=C/c1ccc(O)cc1	17%	-2	4µM*	4%	7.1µM*
O=C(CC1CCCC1)Nc1nc2ccccc2[nH]1	1%	7	8.9µM*	7%	u
Cc1cc(C)c(NC(=O)CSc2nc3c([nH]c4ccccc43)c(=O)n2C)c(C)c1	x	x	x	-3%	x
Cc1cccc(C(=O)Nc2ccc(C(=O)/C=C/c3ccncc3)cc2)c1	-43%	7	u	-5%	13µM*
Cc1ccc2c(c1)N=C(c1ccccc1)CC(C(Cl)Cl)=N2	-29%	5	11µM*	1%	u
O=C(O)c1cccc(N2C(=O)CSC2c2ccccc2)c1 (centres undefined)	13%	5	-5%	8%	-4%
Cc1cc(OCC(=O)Nc2ccc(-c3nc4cc(Cl)ccc4o3)cc2)cc(C)c1Cl	x	x	x	0%	x
Cc1ccc(OCc2cc(C(=O)N3CC4C[C@@H]5CC3C[C@H](C4)C5)no2)cc1C	-11%	16	21%	-11%	u
C/C(=N\Nc1ncnc2sc(C)c(C)c12)c1ccccn1	-75%	0	0.4µM*	5%	0.79µM*
CCC1(c2ccccc2)NC(=O)NC1=O (centres undefined)	x	x	18%	x	-14%
O=C1C(Cl)=C(NC2CCc3ccccc32)C(=O)c2ncccc21 (centres undefined)	x	x	4.5µM*	x	4.5µM*
Cc1ccnc(NC(=O)c2sc3cc(Cl)ccc3c2Cl)c1	8%	-6	2µM*	-2%	u
Cc1cc(N2CCCC2)nc2ccc(NC(=S)NC(C)C)cc12	-22%	-3	-37%	3%	-3%
